This passage reports sensor-assay potency score (higher = more potent) results from the OligoGym collection.
Note: reference of the scale not given here.

The target in one assay is NELL2. Nature of the assay: pooled miR-30 sensor sort-seq; sequence = guide strand. As to conditions: shRNA.
TTACAAACTTTGCAACAGCTGT registered a sensor-assay potency score (higher = more potent) of -0.672. Same read-out and setting: next, TGTCACATTGAACAAAACCATC: -1.67; TTGCATGTCGTTCCATTCCCTG: -1.03; TAACCTTTACAAACTTTGCAAC: -0.975. TAGAGTTTCACACTGGATGGTT: the sensor-assay potency score (higher = more potent) is 0.431. The same measure, in the same setting: for TTGTGATACACTCATCATGTTC the value was -1.15; for TAAGACGTCAATCTGTAGGGAA, 0.711; for TCGACAGCTACAAACAGCCCTG, -0.27. For TTATTTCTCTGTCCTAGCCAAA, the sensor-assay potency score (higher = more potent) was -1.55. Sequence TAAAATATCCTGTAGCTCCATG yielded a sensor-assay potency score (higher = more potent) of -0.475. Take TTTCACAATAGCACTGATCCAA: the sensor-assay potency score (higher = more potent) was 0.272.

The next assay deals with NETO2. The description is as above. As to conditions: shRNA.
TTAACATATATAGACTGCCTGA showed a sensor-assay potency score (higher = more potent) of -0.881. The sequence TTGTTTTCTCCTCTTGTTCTAC yielded a sensor-assay potency score (higher = more potent) of -0.539.

On to TTTCAATAGAACTGCTTCCATC, for which the sensor-assay potency score (higher = more potent) was -1.24. For TTATTAACAACACTTTGAGGAC, the sensor-assay potency score (higher = more potent) was -0.45.

TAATCCACATGAATCTCCCTGT: the sensor-assay potency score (higher = more potent) worked out at 0.411. With TAAATGAATATTTTGCTCGAAA, the sensor-assay potency score (higher = more potent) was -0.895.

In the case of TTGATAATCTAGGAACCTCAAA, the sensor-assay potency score (higher = more potent) was -1.24. Sequence TTGCTCGAAATCCCAGTCCTTC showed a sensor-assay potency score (higher = more potent) of -0.463.

Take TTCTTTGACGTGGAGCAGCTTC: the sensor-assay potency score (higher = more potent) is -0.587. Turning to TTGACGTGGAGCAGCTTCCAAA, the sensor-assay potency score (higher = more potent) is -1.08.

The sequence TTAATCCACATGAATCTCCCTG showed a sensor-assay potency score (higher = more potent) of 0.06. The sequence TAACAACACTTTGAGGACCGAG came in with a sensor-assay potency score (higher = more potent) of -0.0442.

In another assay the target is NEURL2. The description is as above. As to conditions: shRNA.
TTTCTCCTCGATCTCGACCAGG gave a sensor-assay potency score (higher = more potent) of -0.592.

In the case of TAGGCGGCACAGAGTCTGCAGG, the sensor-assay potency score (higher = more potent) is -1.34. TCTTTGTGGAAGCAAACACGTC returned a sensor-assay potency score (higher = more potent) of -1.58.

TTGTGGAAGCAAACACGTCCAC had a sensor-assay potency score (higher = more potent) of -0.451. On the same count and under the same terms, for TATGGTTCCACGAGGAGGGTTG the value was -0.457; for ATGATGTGCATGTCGGCCGTGC, -0.877; for TTTATTTCTGGTCTTGGCTGGC, -0.107. For the sequence ATCGGGCAGAGAAAACTCGGGA, the sensor-assay potency score (higher = more potent) is -0.832. Turning to AAACACGTCCACCACCGCGTAG, the sensor-assay potency score (higher = more potent) was -1.26. The same measure, in the same setting: for TTCTCCTCGATCTCGACCAGGA the value was -0.684; for TGTGGAAGCAAACACGTCCACC, -1.66.

Another assay addresses NEUROD6. The description is as above. Conditions: shRNA.
With TAAGTTGTCCAGAGCGTCGTTG, the sensor-assay potency score (higher = more potent) is -0.475. Still for that read-out and setting: for AATAGTTGAAACACACTTCAGA the value was -0.228. As for TAATTCATCTTGCATTGTGAGA, the sensor-assay potency score (higher = more potent) is -0.914.

In turn, TTTAATTCATCTTGCATTGTGA had a sensor-assay potency score (higher = more potent) of -0.0595. TTGTCTTAATTAGACAGGGGAG gave a sensor-assay potency score (higher = more potent) of -1.08. As for TTCTCTAGAAAACTTTCTGCAC, the sensor-assay potency score (higher = more potent) was -0.894.
